# Data as given in PubChem BioAssay (Tox21).
# Inconclusive results are not listed. A call without a number means that no potency is given here. Active and inactive are the calls of the source. The call rests on the fitted dose curve; in most records, active means well fitted activation curve with a large enough effect in the repeat runs; inconclusive means weak or mixed curves; inactive means flat fitted curve, though single readings scatter.
# Test: A CellTox Green Cytotoxicity Assay to monitor cytotoxicity in HEK293 cells - 32 hour (AID 1224881); further: nearly all actives have a fitted effect of over 40% in size
# Settings: CellTox Green fluorescence; series mostly up to 76.8 µM
# Description: National Center for Advancing Translational Sciences [NCATS]
# NIH Chemical Genomics Center [NCGC]
# U.S. Environmental Protection Agency [EPA]
# National Institutes of Environmental Health Sciences [NIEHS]
# National Toxicology Program [NTP]
# Cell-based models are critical for drug discovery. Determining the natural cytotoxic effects resulting from test compounds is an essential research activity. A CellTox Green Cytotoxicity Assay to monitor cytotoxicity in real time of continues cell culture during 40 hours of the compound treatment was used to screen Tox21 10K library compounds in Hek293 cells. CellTox Green Cytotoxicity Assay is a nonlytic, homogeneous, biofluorescent method to measure cytotoxicity in cell culture after experimental manipulation. The assay system uses a proprietary asymmetric cyanine dye that is excluded from viable cells but preferentially stains the dead cell's DNA. […] Viable cells produce no appreciable increases in fluorescence. Therefore, the fluorescence signal produced by the binding interaction with dead cell DNA is proportional to cytotoxicity.
# The mixture of Hek293 cell suspension and reagents were dispensed at 600cells/6 ul/well in 1536-well tissue culture treated black solid bottom plates using a Multidrop dispenser. After the assay plates were incubated at a 37 C/5% CO2 incubator for 5 hours, 23 nL of compounds dissolved in DMSO, positive and negative controls was transferred to the assay plate by a pintool work station. The plates were incubated at 37 C for 40 hours. The fluorescence intensity were measured at 0h, 8h, 16h, 24h, 32h and 40h time points using ViewLux plate reader during compound treatment.
row,Structure (SMILES),Potency
1,CCCCOCCOCCOC(C)=O,inactive
2,CCCCCCCCCCCCCC(=O)OC(C)C,inactive
3,c1ccc2[nH]c(-c3cscn3)nc2c1,inactive
4,Cn1cnc2c1c(=O)[nH]c(=O)n2C,inactive
5,CCCCOCCOCCSC#N,inactive
6,C=C(C)OC(C)=O,inactive
7,CN/C(=C\[N+](=O)[O-])NCCSCc1ccc(CN(C)C)o1,inactive
8,OCCCc1ccccc1,inactive
9,COCCOCCOC,inactive
10,Nc1cccc(N)c1,inactive
11,CCCCC/C(C=O)=C\c1ccccc1,inactive
12,CC(O)COc1ccccc1 (stereo not given),inactive
13,COc1ccc(C(=O)c2ccccc2)c(O)c1,inactive
14,CCc1cc(C(N)=S)ccn1,inactive
15,NCCNc1cccc2ccccc12,inactive
16,NC(N)=NC(N)=NCCc1ccccc1,inactive
17,NC(=O)N1c2ccccc2C=Cc2ccccc21,inactive
18,CC(C)CC(C)CC(O)CC(C)C (stereo not given),inactive
19,Cc1cccc(Nc2cc(Cl)nc(SCC(=O)O)n2)c1C,inactive
20,Cc1cnc(NC(=O)C2=C(O)c3ccccc3S(=O)(=O)N2C)s1,inactive

row,Structure (SMILES),Potency
1,COc1cc2c(c(OC)c1OC)-c1ccc(OC)c(=O)cc1[C@@H](NC(C)=O)CC2,inactive
2,C#C[C@]1(O)CC[C@H]2[C@@H]3CCc4cc(O)ccc4[C@H]3CC[C@@]21C,inactive
3,COc1ccc(O)cc1,inactive
4,CCCCNC(=O)NS(=O)(=O)c1ccc(N)cc1,inactive
5,CCn1cc(C(=O)O)c(=O)c2ccc(C)nc21,inactive
6,CC1=NN(c2ccccc2)C(=O)C1,inactive
7,NC(=O)OCC(COC(N)=O)c1ccccc1,inactive
8,CCCCCCCCOc1ccc(C(=O)c2ccccc2)c(O)c1,inactive
9,CCN(CC)CCOC(=O)c1ccc(N)cc1,inactive
10,CCN1CCCC1=O,inactive
11,NC(=O)c1ccc([N+](=O)[O-])cc1Cl,inactive
12,COC(=O)C1CCC(C(=O)OC)CC1 (stereo not given),inactive
13,CC(C)Cc1ccc(C(C)C(=O)O)cc1 (stereo not given),inactive
14,CC1(C)O[C@@H]2[C@@H](CO[C@@]3(COS(N)(=O)=O)OC(C)(C)O[C@@H]23)O1,inactive
15,C=CCOC(=O)CC(C)C,inactive
16,COC(=O)c1ccc(O)cc1,inactive
17,Nc1ccc(N=Nc2ccccc2)c(N)n1,inactive
18,CCCCCCCC(=O)OCC(O)CO (stereo not given),inactive
19,O=C(O)Cc1cccc2ccccc12,inactive
20,OC[C@@H](O)[C@@H](O)[C@H](O)[C@H](O)CO,inactive
